Results published in the OligoGym collection.

target: ZSCAN21; assay: pooled miR-30 sensor sort-seq; sequence = guide strand; details: shRNA
Note: reference of the scale not given here.

Sequence | sensor-assay potency score (higher = more potent)
TTCGTTACACTGATAAGGCTTC | 0.478
TTTAAGAAGGTCTGAGCTCTGC | 0.0311
TGGATCTTGAGCGAACTCCTGC | -0.804
TTTCTCTTCTTTCTCCTCGACT | -0.944
TAATGTTTCTTCCTTAACTAGA | -0.759

target: ZSCAN2; assay: as above; details: shRNA

Sequence | sensor-assay potency score (higher = more potent)
TTGTAGTATTTCTCTCCTGTGT | -0.38
TAAAGCTTTTTCCACATTCATC | -1.45
TTCATTCTCAAACATGTCTTGA | -0.592
TTGTAACTAAAGCTTTCGCCGC | -0.979
TTAGATTGGAGTTGTAACTAAA | -0.577
TTGAGGAGGTTGGAGCTCCAGC | -0.932
TAAAATTTGAACCATCACTAAA | -1.38
TTCACTGTCCTGAAGGGTCTGG | 0.109
TACAGCACTGTCCTGAAGGGTC | -0.556
TAGTATACAAAAGCTACCCGAC | -0.627
TTTCCGAGAATATCTTACGTGA | -0.583
TATCTCAAAATCACTGTCCTGA | 0.962

target: ZSWIM5; assay: as above; details: shRNA

Sequence | sensor-assay potency score (higher = more potent)
TTTGTCAGTGGACATGAGCTTT | -0.796
TAGTCTTTCACTTTCCCGCTGG | 0.269
TAGCAATCTTGAATGCATCTTG | 0.435
TAGTGAATACTGTTCGTCTTGG | -0.686
TTAAAGAGTAGTCTTTCACTTT | -0.123
TTGAGTTGAGTTGCTTTCCAGA | -0.443
TAGCTCATCGTCCAGCTGCAGC | -1.21
TTGAGGTTGTCGATGAACTGGG | -0.0434
TTCTGTAGCACAGGTCACCAAC | -1.2
TAGAATATGTCCTTGTTCCCAC | -0.0166
TTGCACTAGCTCATCGTCCAGC | -0.629
TTGTCTGTCATGTTTGTTCCTT | -0.0787

target: ZZEF1; assay: as above; details: shRNA

Sequence | sensor-assay potency score (higher = more potent)
TTCTTGTTTTAGTATCTCCATG | -1.42
TTTCTTTTGAACTTATGCCCGT | -0.351
TTTAACAGGTCACAGTAGCGAG | -1.06
TTAGTGTTTTATACAATCCTTT | -0.602
TTCAGCTGCAGGTAGCACCAGG | -0.559
TTAACCTCCTTACTATTCCGGT | -0.49
TTATAGGCAAACACCAACCCAC | -0.586
TAGCACTTTGCTACTGACTTGA | 0.394
TTGAGGAGCAGGTTCTGTCTGA | -0.0904
TTAATCTGGACATAGAGCTGAC | -0.316
TTGAGAAATCTGTAGATCCTGG | 0.26
